Experimental data: PubChem BioAssay AID1159580 (chemical genetic matrix, 2015)
In all, about 5,500 compounds went through this assay and about 2,000 (36%) were called active. About 18% were inconclusive and are not listed. No stated cut-off is given here; in the data, active means normalized growth mostly below about 0.91 (no sharp cut-off); inconclusive means no clear call, values can overlap the other calls; inactive means mostly above about 0.92. The list shows a part of the results.

Assay: chemical genetic growth profiling, strain panel (AID 1159580);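 further: tested at 20 µM; growth read once vehicle control cultures reached saturation at 30 °C; 1 = growth at the plate median or of vehicle wells; lower values mean less growth of the strain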
Conditions: growth OD

Measured: normalized growth

c1ccc([C@H]2CN3CCSC3=N2)cc1
inactive: S. cerevisiae deletion strains, locus YJR075W, strain HOC1, active compounds read low 1.01 | S. cerevisiae deletion strains, locus YKL009W, strain mrt4, active compounds read low 1.01 | S. cerevisiae deletion strains, locus YKL068W, active compounds read low 1.01 | S. cerevisiae deletion strains, locus YKL085W, strain MDH1 (second series), active compounds read low 0.999 | S. cerevisiae deletion strains, locus YKL085W, strain MDH1, active compounds read low 0.999 | S. cerevisiae deletion strains, locus YKL160W, strain elf1, active compounds read low 1.01 | S. cerevisiae deletion strains, locus YKL190W, strain CNB1, active compounds read low 0.998 | S. cerevisiae deletion strains, locus YKR001C, strain vps1, active compounds read low 1 | S. cerevisiae deletion strains, locus YKR026C, strain gcn3, active compounds read low 1.02 | S. cerevisiae deletion strains, locus YKR091W, strain srl3, active compounds read low 0.993 | S. cerevisiae deletion strains, locus YLL001W, strain dnm1, active compounds read low 0.99 | S. cerevisiae deletion strains, locus YLL026W, active compounds read low 1.01 | S. cerevisiae deletion strains, locus YLL041C, strain sdh2, active compounds read low 1.01 | S. cerevisiae deletion strains, locus YLR027C, strain aat2, active compounds read low 0.99 | S. cerevisiae deletion strains, locus YLR039C, strain RIC1, active compounds read low 1.02 | S. cerevisiae deletion strains, locus YLR058C, strain SHM2, active compounds read low 1.01 | S. cerevisiae deletion strains, locus YLR102C, strain apc9, active compounds read low 1 | S. cerevisiae deletion strains, locus YLR113W, strain HOG1, active compounds read low 1.08 | S. cerevisiae deletion strains, locus YLR221C, strain rsa3, active compounds read low 0.979 | S. cerevisiae deletion strains, locus YLR258W, strain gsy2, active compounds read low 1.02 | S. cerevisiae deletion strains, locus YLR262C, strain YPT6 (second series), active compounds read low 0.999 | S. cerevisiae deletion strains, locus YLR262C, strain YPT6, active compounds read low 0.992 | S. cerevisiae deletion strains, locus YLR268W, strain sec22, active compounds read low 0.993 | S. cerevisiae deletion strains, locus YLR320W, strain mms22, active compounds read low 0.988 | S. cerevisiae deletion strains, locus YLR330W, strain CHS5, active compounds read low 1.01 | S. cerevisiae deletion strains, locus YLR342W, strain FKS1 (second series), active compounds read low 1.02 | S. cerevisiae deletion strains, locus YLR342W, strain FKS1, active compounds read low 1.01 | S. cerevisiae deletion strains, locus YLR357W, strain rsc2, active compounds read low 1.03 | S. cerevisiae deletion strains, locus YLR370C, strain arc18, active compounds read low 0.999 | S. cerevisiae deletion strains, locus YLR371W, strain rom2, active compounds read low 1.01 | S. cerevisiae deletion strains, locus YLR384C, strain iki3, active compounds read low 1.01 | S. cerevisiae deletion strains, locus YLR418C, strain cdc73, active compounds read low 0.984 | S. cerevisiae deletion strains, locus YML016C, strain PPZ1, active compounds read low 1 | S. cerevisiae deletion strains, locus YML032C, strain rad52, active compounds read low 1.02 | S. cerevisiae deletion strains, locus YML120C, strain ndi1, active compounds read low 0.988 | S. cerevisiae deletion strains, locus YML124C, strain tub3, active compounds read low 1 | S. cerevisiae deletion strains, locus YMR058W, strain fet3, active compounds read low 1 | S. cerevisiae deletion strains, locus YMR078C, strain ctf18, active compounds read low 0.996 | S. cerevisiae deletion strains, locus YMR125W, strain sto1, active compounds read low 1.01 | S. cerevisiae deletion strains, locus YMR129W, active compounds read low 0.996 | S. cerevisiae deletion strains, locus YMR205C, strain PFK2, active compounds read low 1.02 | S. cerevisiae deletion strains, locus YMR223W, strain ubp8, active compounds read low 1.01 | S. cerevisiae deletion strains, locus YMR231W, strain pep5, active compounds read low 1 | S. cerevisiae deletion strains, locus YMR263W, strain SAP30, active compounds read low 1 | S. cerevisiae deletion strains, locus YMR307W, strain GAS1, active compounds read low 1.03 | S. cerevisiae deletion strains, locus YNL067W, strain RPL9B, active compounds read low 1 | S. cerevisiae deletion strains, locus YNL071W, strain lat1, active compounds read low 1.04 | S. cerevisiae deletion strains, locus YNL128W, strain TEP1, active compounds read low 1.01 | S. cerevisiae deletion strains, locus YNL153C, strain GIM3, active compounds read low 0.988 | S. cerevisiae deletion strains, locus YNL183C, strain NPR1, active compounds read low 0.983 | S. cerevisiae deletion strains, locus YNL209W, strain ssb2, active compounds read low 0.984 | S. cerevisiae deletion strains, locus YNL233W, strain BNI4, active compounds read low 1.01 | S. cerevisiae deletion strains, locus YNL248C, strain rpa49, active compounds read low 1 | S. cerevisiae deletion strains, locus YNL250W, strain rad50, active compounds read low 1.01 | S. cerevisiae deletion strains, locus YNL271C, strain bni1, active compounds read low 1.01 | S. cerevisiae deletion strains, locus YNL298W, strain CLA4, active compounds read low 1 | S. cerevisiae deletion strains, locus YNL307C, strain MCK1, active compounds read low 1.02 | S. cerevisiae deletion strains, locus YNL322C, strain KRE1 (second series), active compounds read low 0.979 | S. cerevisiae deletion strains, locus YNL322C, strain KRE1, active compounds read low 1 | S. cerevisiae deletion strains, locus YNR049C, strain mso1, active compounds read low 0.994 | S. cerevisiae deletion strains, locus YNR052C, strain pop2, active compounds read low 1.01 | S. cerevisiae deletion strains, locus YOL006C, strain TOP1, active compounds read low 1.02 | S. cerevisiae deletion strains, locus YOL012C, strain htz1 1.06 | S. cerevisiae deletion strains, locus YOL147C, strain pex11, active compounds read low 1 | S. cerevisiae deletion strains, locus YOR001W, strain rrp6, active compounds read low 0.961 | S. cerevisiae deletion strains, locus YOR061W, strain CKA2, active compounds read low 1 | S. cerevisiae deletion strains, locus YOR069W, strain VPS5, active compounds read low 0.995 | S. cerevisiae deletion strains, locus YOR070C, strain gyp1, active compounds read low 1.01 | S. cerevisiae deletion strains, locus YOR080W, strain dia2, active compounds read low 0.994 | S. cerevisiae deletion strains, locus YOR083W, strain WHI5, active compounds read low 0.995 | S. cerevisiae deletion strains, locus YOR106W, strain vam3, active compounds read low 1.02 | S. cerevisiae deletion strains, locus YOR136W, strain idh2, active compounds read low 0.997 | S. cerevisiae deletion strains, locus YOR144C, strain elg1, active compounds read low 1 | S. cerevisiae deletion strains, locus YOR184W, strain ser1, active compounds read low 1.02 | S. cerevisiae deletion strains, locus YOR231W, strain MKK1, active compounds read low 1.05 | S. cerevisiae deletion strains, locus YOR265W, strain rbl2, active compounds read low 1 | S. cerevisiae deletion strains, locus YOR270C, strain vph1, active compounds read low 1.02 | S. cerevisiae deletion strains, locus YOR290C, strain snf2, active compounds read low 1.01 | S. cerevisiae deletion strains, locus YOR316C, strain cot1, active compounds read low 1.01 | S. cerevisiae deletion strains, locus YPL051W, strain arl3, active compounds read low 1.01 | S. cerevisiae deletion strains, locus YPL055C, strain LGE1, active compounds read low 0.98 | S. cerevisiae deletion strains, locus YPL078C, strain atp4, active compounds read low 1.02 | S. cerevisiae deletion strains, locus YPL106C, strain sse1, active compounds read low 0.999 | S. cerevisiae deletion strains, locus YPL240C, strain hsp82, active compounds read low 1 | S. cerevisiae deletion strains, locus YPL241C, strain CIN2, active compounds read low 1.01 | S. cerevisiae deletion strains, locus YPL256C, strain CLN2, active compounds read low 1.04 | S. cerevisiae deletion strains, locus YPR119W, strain clb2, active compounds read low 1 | S. cerevisiae deletion strains, locus YPR141C, strain kar3, active compounds read low 0.999 | S. cerevisiae deletion strains, locus YPR163C, strain tif3, active compounds read low 1 | S. cerevisiae deletion strains, locus YPR167C, strain met16, active compounds read low 0.998 | S. cerevisiae deletion strains, strain wtn01, active compounds read low 0.997 | S. cerevisiae strains, strain wild type, active compounds read low 1
